Source: PubChem BioAssay (Tox21)
A number with no mark means an inactive call. Inconclusive results are not listed. Entries that show only a call come without a potency. Calls of active or inactive are those of the source. Unless noted, calls follow the shape of the full dose curve.

Experiments:
[1] = Nuclear factor erythroid 2-related factor 2/antioxidant responsive element (Nrf2/ARE) small molecule agonists: qHTS cell viability counter screen in human keratinocytes (AID 1919968; active = well fitted curve in the direction sought with a large enough effect in the repeat runs; an effect the other way counts as inactive or inconclusive; also: nearly all actives have a fitted effect of over 55% in size; also: potency is read from the fitted curve at half-maximal effect)
How it was run: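 KeratinoSens cells (HaCaT keratinocytes stably carrying an ARE-luciferase reporter) were seeded at 1,500 cells/well and rested 5 h at 37 C/5% CO2. They were then exposed to compounds in DMSO for 23 h. Viability was read by CellTiter-Fluor fluorescence after 1 h.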

[2] = Nuclear factor erythroid 2-related factor 2/antioxidant responsive element (Nrf2/ARE) small molecule agonists: luciferase reporter gene qHTS assay in human keratinocytes (AID 1919969); also: nearly all actives have a fitted effect of over 35% in size; also: potency is read from the fitted curve at half-maximal effect
[3] = molecular target: Gonadotropin-releasing hormone receptor (Homo sapiens) (UniProt P30968); assay: Human gonadotropin-releasing hormone receptor (GnRHR) small molecule agonists, calcium flux assay in GnRHR-HEK293 cells (AID 1920063); also: nearly all actives have a fitted effect of over 35% in size
Gonadotropin-releasing hormone receptor (Homo sapiens), sequence (P30968 whole entry, looked up): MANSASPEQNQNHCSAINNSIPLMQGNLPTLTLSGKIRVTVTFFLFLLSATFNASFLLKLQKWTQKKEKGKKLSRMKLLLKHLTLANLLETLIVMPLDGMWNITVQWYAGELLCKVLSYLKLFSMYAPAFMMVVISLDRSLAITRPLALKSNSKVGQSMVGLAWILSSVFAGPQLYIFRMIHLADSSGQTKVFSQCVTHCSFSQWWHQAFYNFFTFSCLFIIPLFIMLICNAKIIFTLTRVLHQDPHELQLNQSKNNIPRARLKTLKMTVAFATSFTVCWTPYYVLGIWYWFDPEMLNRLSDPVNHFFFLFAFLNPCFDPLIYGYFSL
How it was run: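 HEK293 cells stably expressing human GnRHR were plated 18 h at 37 °C, loaded with calcium dye 1 h at 37 °C, then given compound in agonist mode; fluorescence (Ex/Em 480/540) read kinetically for 3 min at 1 s intervals.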

[4] = molecular target: KiSS-1 receptor (Homo sapiens) (UniProt Q969F8); assay: Human kisspeptin (KISS1R) small molecule agonists, calcium flux assay in KISS1R-HEK293 cells (AID 1920064; active = well fitted curve in the direction sought with a large enough effect in the repeat runs; an effect the other way counts as inactive or inconclusive)
KiSS-1 receptor (Homo sapiens), sequence (Q969F8 whole entry, looked up): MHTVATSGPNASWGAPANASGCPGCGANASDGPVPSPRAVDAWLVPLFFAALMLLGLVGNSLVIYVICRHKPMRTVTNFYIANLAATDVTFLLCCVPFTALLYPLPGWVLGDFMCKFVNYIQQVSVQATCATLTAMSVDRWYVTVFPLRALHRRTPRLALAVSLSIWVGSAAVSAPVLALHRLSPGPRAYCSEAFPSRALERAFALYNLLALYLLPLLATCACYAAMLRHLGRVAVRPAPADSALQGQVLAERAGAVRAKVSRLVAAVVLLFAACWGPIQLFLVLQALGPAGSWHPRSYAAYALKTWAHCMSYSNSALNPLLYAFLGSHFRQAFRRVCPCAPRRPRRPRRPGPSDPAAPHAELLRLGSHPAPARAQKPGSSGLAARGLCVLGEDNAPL
How it was run: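 HEK293 cells stably expressing human KISS1R were plated 18 h at 37 °C, loaded with calcium dye for 1 h at 37 °C, then given compound by pin tool. Fluorescence (Ex/Em 480/540) was read kinetically for 3 min.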

[5] = G protein-coupled receptor (GPCR) small molecule agonists, calcium flux assay: HEK293 wild type cell line counter screen (AID 1920065)
How it was run: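 Cells were plated and cultured 18 h at 37 C/5% CO2, then loaded with calcium dye for 1 h at 37 C. Compounds in DMSO were pin-transferred in agonist mode, and fluorescence (Ex/Em 480/540) was read kinetically for 3 min at 1 s intervals.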

[6] = p53 small molecule agonists, cell-based qHTS assay with human liver microsomes (AID 1963577)
How it was run: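 Fluorescence of the beta-lactamase reporter in p53RE-bla cells, detected with LiveBLAzer substrate (2 h, room temperature, dark), served as the read-out after 16 h compound exposure at 37 C with human liver microsomes and NADPH, each 0.5 mg/mL final.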

[7] = p53 small molecule agonists, cell-based qHTS assay with rat liver microsomes (AID 1963578)
How it was run: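 Cells carrying a p53 response element–beta-lactamase reporter were plated and rested 5 h, then dosed with compound in DMSO plus rat liver microsomes and NADPH, each at 0.5 mg/mL final. After 16 h at 37 C, LiveBLAzer substrate was added for 2 h.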

[8] = p53 small molecule agonists, cell-based qHTS assay with human liver microsomes: qHTS cell viability counter screen (AID 1963579); also: nearly all actives have a fitted effect of over 45% in size
How it was run: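 Cytotoxicity counter screen: p53RE-bla, 4,000 cells/well; 5 h settle, 37 C/5% CO2; cpd + HLM 0.5 mg/mL + NADPH 0.5 mg/mL (final); 16 h, 37 C; CellTiter-Glo, 30 min RT, luminescence.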

[9] = p53 small molecule agonists, cell-based qHTS assay with rat liver microsomes: qHTS cell viability counter screen (AID 1963580); also: nearly all actives have a fitted effect of over 45% in size
How it was run: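 Viability is assessed in parallel with the p53 reporter read: HCT-116 p53RE-bla cells receive compounds plus rat microsomes and NADPH (0.5 mg/mL final apiece), incubate 16 h at 37 C, and then CellTiter-Glo luminescence is recorded.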

[10] = p53 small molecule agonists, cell-based qHTS assay: qHTS cell viability counter screen (AID 1963581); also: nearly all actives have a fitted effect of over 45% in size
How it was run: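 p53RE-bla HCT-116 cells were exposed to compounds for 16 h at 37 C; after the beta-lactamase FRET read in the same wells, CellTiter-Glo was added and luminescence (intracellular ATP) read after 30 min at room temperature.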

[11] = p53 small molecule agonists, cell-based qHTS assay (AID 1963582; active = well fitted activation curve with a large enough effect in the signal ratio in the repeat runs, not every such curve was filed as active; the % refers to the signal ratio)
How it was run: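 p53RE-bla beta-lactamase reporter cells rested 5 h at 37 C/5% CO2, then received compounds in DMSO by pin transfer and were incubated 16 h at 37 C. LiveBLAzer B/G FRET substrate was loaded for 2 h at room temperature before fluorescence reading.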

[12] = molecular target: 5-hydroxytryptamine receptor 2A (Homo sapiens) (UniProt P28223); assay: 5-hydroxytryptamine receptor 2A (HTR2A) small molecule antagonists, cell-based qHTS assay (AID 1963586); also: nearly all actives have a fitted effect of over 45% in size
5-hydroxytryptamine receptor 2A (Homo sapiens), sequence (P28223 whole entry, looked up): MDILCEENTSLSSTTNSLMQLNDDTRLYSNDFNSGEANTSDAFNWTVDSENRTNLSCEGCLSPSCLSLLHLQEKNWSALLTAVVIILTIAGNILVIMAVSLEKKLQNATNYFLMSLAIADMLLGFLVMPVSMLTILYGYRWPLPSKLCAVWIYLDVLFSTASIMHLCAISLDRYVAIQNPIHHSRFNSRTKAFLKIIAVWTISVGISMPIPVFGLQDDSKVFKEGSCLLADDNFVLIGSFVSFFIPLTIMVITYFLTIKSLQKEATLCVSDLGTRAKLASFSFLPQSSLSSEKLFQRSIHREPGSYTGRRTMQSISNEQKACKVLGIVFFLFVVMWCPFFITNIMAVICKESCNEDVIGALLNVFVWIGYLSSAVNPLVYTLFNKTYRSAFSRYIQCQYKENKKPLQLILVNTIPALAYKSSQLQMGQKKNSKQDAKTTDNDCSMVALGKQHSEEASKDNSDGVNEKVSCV
How it was run: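 Antagonist-mode intracellular calcium assay: DOI (4 nM) added after 5 min compound pre-incubation at room temperature to dye-loaded HTR2A-CHO cells. Fluorescence followed for 3 min, sampled every second.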

[13] = molecular target: 5-hydroxytryptamine receptor 2A (Homo sapiens) (UniProt P28223); assay: 5-hydroxytryptamine receptor 2A (HTR2A) small molecule agonists, cell-based qHTS assay (AID 1963587); also: nearly all actives have a fitted effect of over 30% in size
How it was run: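 CHO cells stably expressing human HTR2A, plated 18 h, loaded with calcium dye 1 h at 37 C. Agonist mode: compounds added and intracellular calcium fluorescence recorded kinetically for 2 min at 1 sec intervals.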

[14] = molecular target: Muscarinic acetylcholine receptor M1 (Homo sapiens) (UniProt P11229); assay: Cholinergic receptor muscarinic 1 (CHRM1) small molecule antagonists, cell-based qHTS assay (AID 1963588); also: nearly all actives have a fitted effect of over 40% in size
Muscarinic acetylcholine receptor M1 (Homo sapiens), sequence (P11229 whole entry, looked up): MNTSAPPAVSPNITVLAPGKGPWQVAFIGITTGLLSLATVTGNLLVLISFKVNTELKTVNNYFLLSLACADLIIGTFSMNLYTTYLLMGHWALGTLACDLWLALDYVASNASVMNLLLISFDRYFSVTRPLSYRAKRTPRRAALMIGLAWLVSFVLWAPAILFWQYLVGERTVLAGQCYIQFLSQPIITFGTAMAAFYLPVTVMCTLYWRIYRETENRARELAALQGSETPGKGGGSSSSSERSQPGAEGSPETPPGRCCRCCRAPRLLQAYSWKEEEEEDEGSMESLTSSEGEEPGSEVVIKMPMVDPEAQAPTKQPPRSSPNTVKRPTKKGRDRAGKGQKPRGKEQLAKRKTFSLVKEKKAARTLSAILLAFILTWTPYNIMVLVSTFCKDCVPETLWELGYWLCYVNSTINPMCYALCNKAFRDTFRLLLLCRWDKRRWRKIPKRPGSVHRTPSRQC
How it was run: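 CHRM1-CHO calcium-flux assay, antagonist mode. Cells were seeded 18 h, dye-loaded 1 h at 37 C and given compound for 5 min at RT, then acetylcholine was added at 50nM. FDSS fluorescence was read 3 min; 15 concentrations, three runs.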

[15] = molecular target: Muscarinic acetylcholine receptor M1 (Homo sapiens) (UniProt P11229); assay: Cholinergic receptor muscarinic 1 (CHRM1) small molecule agonists, cell-based qHTS assay (AID 1963589); also: nearly all actives have a fitted effect of over 35% in size; also: potency is read from the fitted curve at half-maximal effect
How it was run: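 CHO cells stably expressing human CHRM1, seeded 18 h at 37 C/5% CO2, dye-loaded 1 h at 37 C, then given compound in agonist mode; intracellular calcium fluorescence read kinetically at 1 s intervals. Fifteen concentrations, three independent runs.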

[16] = cAMP Responsive Elements (CRE) small molecule agonists, cell-based qHTS assay (AID 1963590); also: potency is read from the fitted curve at half-maximal effect
How it was run: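 CRE-bla HEK 293T cells in DMEM with 10% dialyzed FBS, NEAA, pyruvate and 25 mM HEPES were plated 18 h at 37 C/5% CO2, then exposed to compounds in DMSO for 3 h before LiveBLAzer B/G FRET substrate addition.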

[17] = cAMP Responsive Elements (CRE) small molecule antagonists, cell-based qHTS assay (AID 1963591; active = well fitted inhibition curve with a large enough effect in the signal ratio in the repeat runs, not every such curve was filed as active; the % refers to the signal ratio)
How it was run: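 CRE-bla HEK293T cells were plated 18 h at 37 °C/5% CO2, pinned with compound in DMSO, then stimulated with NKH477 at 0.25 uM final for 3 h. LiveBLAzer B/G FRET substrate was added and plates incubated 2 h at room temperature.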

[18] = molecular target: Beta-2 adrenergic receptor (Homo sapiens) (UniProt P07550); assay: Adrenergic beta2 receptor (ADRB2) small molecule antagonists, cell-based qHTS assay (AID 1963592); also: series mostly up to about 92 µM; nearly all actives have a fitted effect of over 50% in size
Beta-2 adrenergic receptor (Homo sapiens), sequence (P07550 whole entry, looked up): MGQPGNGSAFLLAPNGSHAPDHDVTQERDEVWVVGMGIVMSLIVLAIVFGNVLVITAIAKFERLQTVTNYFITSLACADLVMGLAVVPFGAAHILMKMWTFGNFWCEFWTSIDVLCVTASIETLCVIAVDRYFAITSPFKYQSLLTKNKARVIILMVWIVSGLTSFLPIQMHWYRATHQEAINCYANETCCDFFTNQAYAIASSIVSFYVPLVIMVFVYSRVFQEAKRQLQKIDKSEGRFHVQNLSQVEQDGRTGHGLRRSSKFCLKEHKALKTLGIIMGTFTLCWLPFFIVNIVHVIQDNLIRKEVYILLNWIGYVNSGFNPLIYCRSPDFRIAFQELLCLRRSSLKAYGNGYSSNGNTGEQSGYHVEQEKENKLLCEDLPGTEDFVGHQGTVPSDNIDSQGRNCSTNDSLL
How it was run: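 Cells (CHO, stable ADRB2 overexpression) incubated 18-20hr at 37C; compounds added from DMSO; agonist mix (1nM isoproterenol, 100uM IBMX, 25uM Ro-20-1724) added; 0.5hr RT; d2-cAMP and anti-cAMP-cryptate added; 1hr RT; 665/615 nm read.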

[19] = molecular target: D(2) dopamine receptor (Homo sapiens) (UniProt P14416); assay: Dopamine D2 receptor (DRD2) small molecule antagonists, cell-based qHTS assay (AID 1963595; active = well fitted inhibition curve with a large enough effect in the signal ratio in the repeat runs, with a control signal flat; the % refers to the signal ratio)
D(2) dopamine receptor (Homo sapiens), sequence (P14416 whole entry, looked up): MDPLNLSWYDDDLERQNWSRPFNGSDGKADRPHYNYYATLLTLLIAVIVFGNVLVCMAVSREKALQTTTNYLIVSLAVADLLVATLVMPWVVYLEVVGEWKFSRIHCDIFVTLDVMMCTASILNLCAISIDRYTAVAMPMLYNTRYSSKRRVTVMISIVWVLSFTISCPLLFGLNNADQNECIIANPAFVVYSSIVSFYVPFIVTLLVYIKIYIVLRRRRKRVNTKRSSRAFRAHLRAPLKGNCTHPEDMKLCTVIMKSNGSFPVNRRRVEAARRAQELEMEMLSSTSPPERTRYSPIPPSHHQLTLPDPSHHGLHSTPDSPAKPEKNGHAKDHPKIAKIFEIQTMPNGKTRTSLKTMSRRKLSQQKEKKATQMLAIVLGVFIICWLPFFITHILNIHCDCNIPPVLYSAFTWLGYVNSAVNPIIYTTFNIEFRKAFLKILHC
How it was run: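 HEK293 cells stably expressing DRD2, preincubated with 0.1 mM Ro20-1724 and compounds 10 min, were stimulated with 200 nM NKH477 plus 12 nM quinpirole for 30 min at room temperature; cAMP measured by HTRF (665/620 nm).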

[20] = molecular target: D(2) dopamine receptor (Homo sapiens) (UniProt P14416); assay: Dopamine D2 receptor (DRD2) small molecule agonists, cell-based qHTS assay (AID 1963594); also: nearly all actives have a fitted effect of over 35% in size
How it was run: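 HEK293 cells stably expressing human DRD2, pre-treated with PDE inhibitor Ro20-1724 (0.1 mM final) and compound 10 min at room temperature, then stimulated with NKH477 (200nM […]) for 30 min. cAMP read by HTRF (665/620 nm).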

| Structure (SMILES) | Potency [1] | Potency [2] | Potency [3] | Potency [4] | Potency [5] | Potency [6] | Potency [7] | Potency [8] | Potency [9] | Potency [10] | Potency [11] | Potency [12] | Potency [13] | Potency [14] | Potency [15] | Potency [16] | Potency [17] | Potency [18] | Potency [19] | Potency [20] |
| --- | --- | --- | --- | --- | --- | --- | --- | --- | --- | --- | --- | --- | --- | --- | --- | --- | --- | --- | --- | --- |
| Cc1c(I)c(=O)n(-c2ccccc2)n1C | inactive | inactive | inactive | inactive | inactive | inactive | inactive | inactive | inactive | inactive | inactive | inactive | inactive | inactive | 0.0379 µM (active) | inactive | inactive | inactive | inactive | – |
| CCCCCCCC(=O)[O-].CCCCCCCC(=O)[O-].[Zn+2] | inactive | inactive | inactive | inactive | inactive | inactive | inactive | inactive | inactive | inactive | inactive | inactive | inactive | inactive | inactive | inactive | inactive | inactive | inactive | inactive |
| CC1(C)C2=CCCC(C)(C)[C@]23CC[C@H]1C3 | inactive | inactive | inactive | inactive | inactive | inactive | inactive | inactive | inactive | inactive | inactive | inactive | inactive | inactive | inactive | inactive | inactive | inactive | inactive | – |
| CCOc1ccc(Cc2nccc3cc(OCC)c(OCC)cc23)cc1OCC | 4.22 µM (active) | inactive | inactive | inactive | inactive | inactive | inactive | inactive | inactive | inactive | inactive | inactive | inactive | inactive | inactive | 6.68 µM (active) | inactive | inactive | – | inactive |
| O=C1CC[C@H](C(=O)N2CCCCC2)N1 | inactive | inactive | inactive | inactive | inactive | inactive | inactive | inactive | inactive | inactive | inactive | inactive | inactive | inactive | inactive | inactive | inactive | inactive | – | inactive |
| CC(=O)N(c1onc(C)c1C)S(=O)(=O)c1ccc(N)cc1 | inactive | inactive | inactive | inactive | inactive | inactive | inactive | inactive | inactive | inactive | inactive | inactive | inactive | inactive | inactive | inactive | inactive | inactive | inactive | – |
| O=C(c1ccc(Cl)cc1)c1ccc(Cl)cc1 | inactive | inactive | inactive | inactive | inactive | inactive | inactive | inactive | inactive | inactive | inactive | inactive | inactive | inactive | inactive | inactive | inactive | inactive | inactive | inactive |
| C=CC(=O)NCOCC(C)C | inactive | inactive | inactive | inactive | inactive | inactive | inactive | inactive | inactive | inactive | inactive | inactive | inactive | inactive | inactive | inactive | inactive | inactive | inactive | – |
| C=CCCC=C | inactive | 70.5 µM (active) | inactive | inactive | inactive | inactive | inactive | inactive | inactive | inactive | inactive | inactive | inactive | inactive | inactive | inactive | inactive | inactive | inactive | – |
| C[n+]1ccn(Cc2ccccc2)c1 | inactive | inactive | inactive | inactive | inactive | inactive | inactive | inactive | inactive | inactive | inactive | inactive | inactive | inactive | inactive | inactive | inactive | inactive | inactive | inactive |
| CCCC(O)C(O)CO (stereo not given) | inactive | inactive | inactive | inactive | inactive | inactive | inactive | inactive | inactive | inactive | inactive | inactive | inactive | inactive | inactive | inactive | inactive | inactive | inactive | – |
| C=CCCC(=O)/C=C/C1C(C)=CCCC1(C)C (stereo not given) | inactive | 54.5 µM (active) | inactive | inactive | inactive | inactive | inactive | inactive | inactive | inactive | inactive | inactive | inactive | inactive | inactive | inactive | inactive | inactive | inactive | – |
| CCCCCCCCCC(C)=O | inactive | inactive | inactive | inactive | inactive | inactive | inactive | inactive | inactive | inactive | inactive | inactive | inactive | inactive | inactive | inactive | inactive | inactive | inactive | inactive |
| CC(O)Cn1cnc2c1c(=O)n(C)c(=O)n2C (stereo not given) | inactive | inactive | inactive | inactive | inactive | inactive | inactive | inactive | inactive | inactive | inactive | inactive | inactive | inactive | inactive | inactive | inactive | inactive | inactive | inactive |
| CCCc1c2oc(C(=O)O)cc(=O)c2cc2c(=O)cc(C(=O)O)n(CC)c12 | inactive | inactive | inactive | inactive | inactive | inactive | inactive | inactive | inactive | inactive | inactive | inactive | inactive | inactive | inactive | inactive | inactive | inactive | inactive | – |
